Experimental data from PubChem BioAssay.

assay: basal RPMI8226 viability, no added stimulus, profiling panel, cell-based, calcein-AM fluorescence, 48 h, PK04 Diversity Set (AID 1166); details: RPMI8226 myeloma viability, higher = more signal;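 further: cells grown under basal conditions without added stimulus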
Further: test concentration not given here.

Compound	z-score
O=C1C2C=CC(C(O)C=Cc3ccc([N+](=O)[O-])cc3)N(Nc3ccccc3F)C2C(=O)N1c1ccccc1 (stereo not given)	-0.343
C=C(CCCC)/C(=C/C[C@@H](OC(C)=O)c1ccccc1OCCO)c1cc(C(=O)OC)ccc1OC	-0.354
O=C1C2C=CC(C(O)c3ccc(F)cc3)N(Nc3ccc([N+](=O)[O-])cc3)C2C(=O)N1c1ccccc1 (stereo not given)	-0.313
CC(=O)NCCCC[C@@H]1NC(=O)[C@H]2C[C@@H](C(=O)O)[C@@H](c3ccc(O)cc3)N2C1=O	-1.3
COc1ccc([Si](C)(C)[C@H]2[C@H](CCn3cc([C@H](O)c4ccccc4)nn3)O[C@@]3(C(=O)N(C)c4ccccc43)[C@@H]2C)cc1	-1.79

assay: basal HepG2 mitochondrial membrane potential changes, profiling panel, cell-based, JC-1 fluorescence, 24 h, 100 nL compound (AID 1167); details: higher = more signal

Compound	z-score
[N-]=[N+]=Nc1ccccc1[C@H]1OC(c2ccc(OCCCO)cc2)=N[C@@]1(Cc1ccccc1)C(=O)N1CCOCC1	-0.273
CN1C(=O)C2C=CC(C(O)c3ccccc3)N(N3CCCCC3)C2C1=O (stereo not given)	-0.699
C=CCC(OC(C)=O)[C@@H]1[C@@H](N(Cc2ccc(-c3ccccc3)cc2)C(=O)Cc2ccc(F)cc2)c2cc(OCCCO)ccc2N1C(=O)c1ccc2ccccc2c1 (stereo not given in full)	1.61
COc1cc(CO)cc(I)c1O[C@H]1C=C(C(=O)NCCO)C[C@@H](N(C(=O)c2cc3ccccc3oc2=O)C2CCCCCC2)[C@@H]1O	-1.63
CCCNC(=O)[C@@]1(Sc2ccc(C)cc2)CC(=O)N(Cc2ccccc2C(F)(F)F)[C@@H]1c1ccc(CO)cc1I	-0.453
NC(=O)[C@@H]1[C@H]2C(=O)O[C@H](c3ccccc3)[C@H](c3ccccc3)N2[C@H](c2ccc(OCCO)cc2)[C@@]12C(=O)Nc1ccc(C#CC3=CCCCC3)cc12	-2.81
COCCCNC(=O)[C@@]1(Cc2ccccc2)N=C(c2ccc(OCCCO)cc2)O[C@H]1c1ccccc1CN=[N+]=[N-]	1.31
Cc1ccc(C2C3C(=O)CC4C(=O)N(c5ccccc5)C(=O)C4C3CN2S(=O)(=O)c2ccc(C)cc2)cc1 (stereo not given)	0.371
O=C(NC1CC1)[C@@H]1c2ccccc2C(=O)N(Cc2cc(F)cc(C(F)(F)F)c2)[C@H]1c1ccc(CO)cc1	0.86
COc1cc2c(cc1O)C(c1cccs1)N(Cc1cccc(OC(F)(F)F)c1)CC2 (stereo not given)	-2.21
CCOC(=O)C1=CC[C@@H](c2ccccc2)N(S(=O)(=O)c2ccc(C)cc2)[C@H]1c1ccc(CC)cc1	5.94
CN1CCC(CCCO)=CC1c1cccs1 (stereo not given)	-0.927
CCCCCN1CC=CC23O[C@@H]4C=CCOC(=O)[C@@H]4[C@H]2C(=O)N(C(C)CO)[C@@H]3C1=O (stereo not given in full)	-0.714
Cc1ccc(S[C@]2(C(=O)NCC(C)C)CC(=O)N(Cc3cc(C(F)(F)F)cc(C(F)(F)F)c3)[C@@H]2c2ccc(CO)cc2)cc1	-0.444
CC1CC/C=C\[C@H]2OC34C=CCN(Cn5nnc6ccccc65)C(=O)[C@H]3N(CCCCCO)C(=O)[C@@H]4C2C(=O)O1 (stereo not given in full)	0.944
COc1ccc([Si](C)(C)[C@@H]2[C@@H](CCO)O[C@]3(C(=O)N(Cc4cccc(N5CCOC5=O)c4)c4ccccc43)[C@H]2C)cc1	0.183
CCCCN1CC=CC23O[C@@H]4C=CCCOC(=O)C4[C@H]2C(=O)N(CCCCCO)[C@@H]3C1=O (stereo not given in full)	0.84
COc1ccc(CCNC(=O)[C@@]2(C)c3ccccc3C(=O)N(c3ccc(C)cn3)[C@H]2c2ccc(CO)cc2)cc1	-0.429

Compound	z-score
COC(=O)[C@@]1(Cc2ccc(OC)cc2)[C@H]2c3cc(C(=O)N4CCCC4)n(Cc4nc5ccccc5[nH]4)c3C[C@H]2CN1C(=O)c1ccccc1	-0.128
[N-]=[N+]=NCc1ccccc1[C@@H]1OC(c2ccc(OCCCO)cc2)=N[C@]1(CCS(=O)(=O)c1ccccc1)C(=O)N1CCOCC1	2.29
CCOC(=O)C1=CC[C@H]2C(=O)N(c3ccccc3)C(=O)[C@@H]12	-1.8
COC(=O)[C@@]1(Cc2ccc(F)cc2)[C@H]2c3cc(C(=O)N(C)C)n(Cc4ccc(C)o4)c3C[C@H]2CN1C(=O)c1ccccc1	0.0211
OCCCC1=CC(C2CC2)N(Cc2cccc(OC(F)(F)F)c2)CC1 (stereo not given)	0.64
CCOc1cc(C(O)C2C=CC3C(=O)N(c4ccccc4)C(=O)C3N2Nc2ccc(C(C)C)cc2)ccc1O (stereo not given)	-1.66
CO[C@H]1O[C@H](CO)[C@@H](OC(=O)Nc2ccccc2)[C@@H]2OC(=O)[C@@H](Cc3ccc4ccccc4c3)C/C=C/C[C@H](Cc3ccc4ccccc4c3)C(=O)O[C@@H]12	-1
CCOC(=O)C[C@H]1[C@H](OC(=O)c2ccc(C(=O)c3ccccc3)cc2)[C@@H](NC(=O)Cc2ccc(OC)cc2)c2cc(OCCCO)ccc2N1C(=O)c1ccc2ccccc2n1	0.658
C=CC[C@]1(C(=O)N2CCOCC2)N=C(c2ccc(OCCCO)cc2)O[C@H]1c1ccccc1N=[N+]=[N-]	1.23
NC(=O)[C@@H]1[C@H]2C(=O)O[C@H](c3ccccc3)[C@H](c3ccccc3)N2[C@H](c2ccc(O)cc2)[C@@]12C(=O)Nc1ccc(C#CC3=CCCCC3)cc12	-3.59
COCCCNC(=O)[C@]1(Cc2ccccc2)N=C(c2ccc(OCCCO)cc2)O[C@@H]1c1ccccc1CN=[N+]=[N-]	2.15
CC(C)(C)OC(=O)CC[C@]1(C(N)=O)N=C(c2ccc(OCCCO)cc2)O[C@H]1c1ccccc1	-1.26
O=C1C2C=CC(C(O)C=Cc3ccc([N+](=O)[O-])cc3)N(Nc3ccccc3F)C2C(=O)N1c1ccccc1 (stereo not given)	-1.33
C=C(CCCC)/C(=C/C[C@@H](OC(C)=O)c1ccccc1OCCO)c1cc(C(=O)OC)ccc1OC	1.75
O=C1C2C=CC(C(O)c3ccc(F)cc3)N(Nc3ccc([N+](=O)[O-])cc3)C2C(=O)N1c1ccccc1 (stereo not given)	-0.382
CC(=O)NCCCC[C@@H]1NC(=O)[C@H]2C[C@@H](C(=O)O)[C@@H](c3ccc(O)cc3)N2C1=O	0.237
COc1ccc([Si](C)(C)[C@H]2[C@H](CCn3cc([C@H](O)c4ccccc4)nn3)O[C@@]3(C(=O)N(C)c4ccccc43)[C@@H]2C)cc1	-0.602
